This excerpt belongs to a sample that is enriched for hits.
IDE exosite inh: insulin-degrading enzyme (human) exo-site inhibition; P14735; purified IDE, FL-6b probe fluorescence polarization; hits give low values; z-score at 20 µM; actives 6.3% (n = 17,000); AID 1259349;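 active = z-score of -3 or lower, meaning strong loss of probe binding signal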;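 note: His-tagged human IDE residues 42-1019 made in E. coli with 30 nM FL-6b probe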
A number is an active result; – = inactive.

SMILES	IDE exosite inh
COc1ccc2c3c([nH]c2c1)[C@H](CO)N(S(=O)(=O)c1cn(C)cn1)CC31CCN(CC2CCCCC2)CC1	–
CCCC#Cc1ccc([C@H]2[C@@H](C#N)N(S(=O)(=O)c3cccc(F)c3)[C@@H]2CO)cc1	–
O=C(c1ccccn1)N1CC(=O)N2[C@H](C1)[C@@H](c1ccc(C#CCc3ccccc3)cc1)[C@@H]2CO	–
N#C[C@H]1[C@H](c2ccccc2C2=CCCCC2)[C@H](CO)N1C(=O)CN1CCOCC1	–
COc1cccc(-c2ccc([C@H]3[C@H](C#N)N(C(=O)c4ccccn4)[C@H]3CO)cc2)c1	–
CCCNC(=O)N1[C@@H](C#N)[C@H](c2ccc(-c3cccc(OC)c3)cc2)[C@@H]1CO	–
O=C(c1ccc2c(c1)OCO2)N1CC(=O)N2[C@@H](CO)[C@@H](c3ccc(C#Cc4ccccc4)cc3)[C@@H]2C1	-5.21
Cc1ccccc1-c1ccc([C@@H]2[C@@H](CO)N3CCCCN(S(=O)(=O)c4cn(C)cn4)C[C@H]23)cc1	–
C[C@@H]1CN([C@@H](C)CO)C(=O)c2cc(N(C)C)ccc2O[C@@H](C)CCCCO[C@H]1CN(C)S(=O)(=O)c1cn(C)cn1	–
O=C(NC1CCCCC1)N1CC(=O)N2[C@H](C1)[C@H](c1ccc(-c3cccc(F)c3)cc1)[C@@H]2CO	-6.25
Cc1cccc(-c2ccc([C@@H]3[C@@H](CO)N4CCCCN(Cc5ccncc5)C[C@@H]34)cc2)c1	-4.88
Cc1cccc(-c2ccc([C@H]3[C@@H](CO)N4C(=O)CN(C(=O)c5cnccn5)C[C@@H]34)cc2)c1	-9.3
Cn1cnc(S(=O)(=O)N2CCCCN3[C@H](C2)[C@@H](c2ccc(-c4ccc(F)cc4)cc2)[C@@H]3CO)c1	–
CS(=O)(=O)N1CC(=O)N2[C@H](CO)[C@@H](c3ccc(C#Cc4ccc(F)cc4)cc3)[C@H]2C1	–
C/C=C/c1ccc([C@H]2[C@@H](CO)N(C(=O)c3cnccn3)C23CN(C(=O)C2CCC2)C3)cc1	–
O=C(Nc1ccccc1F)N1CCCCN2[C@H](CO)[C@H](c3ccc(C4=CCCC4)cc3)[C@@H]2C1	–
CC(C)C#Cc1ccc([C@H]2[C@H]3CN(C(=O)NC(C)C)CCCCN3[C@H]2CO)cc1	–
O=C(Nc1ccccc1F)N1CC(=O)N2[C@@H](CO)[C@@H](c3ccc(C#Cc4ccccc4)cc3)[C@@H]2C1	-5.8
COc1ccc([C@@H]2C/C=C\C[C@H](c3ccc4c(c3)OCO4)NC(=O)CCC(=O)N2)c(OC)c1	–
CCN(C[C@@H]1[C@H](c2ccccc2)[C@H](CO)N1C(=O)COC)S(C)(=O)=O	–
O=C(Nc1ccc2c(c1)[C@H]1C[C@H](CC(=O)N3CCc4ccccc4C3)O[C@@H](CO)[C@H]1O2)c1ccc2c(c1)OCO2	–
C/C=C/c1ccc([C@@H]2[C@@H](CO)N(C(=O)NCCC)[C@@H]2CNC(=O)C2CC2)cc1	–
CCCNC(=O)N1[C@H](CO)[C@@H](c2ccccc2-c2ccccc2)[C@@H]1C#N	–
CO[C@@H](CN(C)S(=O)(=O)c1cn(C)cn1)[C@H](C)CN(C(=O)Nc1ccc(C(F)(F)F)cc1)[C@@H](C)CO	–
CN(C)C(=O)c1ccc(-c2ccc([C@H]3[C@@H](C#N)N(C(=O)C4CCOCC4)[C@H]3CO)cc2)cc1	–
SMILES	IDE exosite inh
N#C[C@H]1[C@@H](c2ccccc2C2=CCCCC2)[C@@H](CO)N1C(=O)NC1CCCC1	–
COc1ccccc1-c1ccc([C@H]2[C@@H](CO)N3CCCCN(S(=O)(=O)c4cn(C)cn4)C[C@H]23)cc1	-9.3
O=C(C[C@H]1CC[C@H]2[C@@H](COC[C@@H](O)CN2C(=O)c2cnccn2)O1)N1CCN(c2ccccc2)CC1	–
CS(=O)(=O)N1CC(=O)N2[C@H](C1)[C@@H](c1ccc(C#CCc3ccccc3)cc1)[C@@H]2CO	-3.2
O=C(c1ccccn1)N1CC(=O)N2[C@H](CO)[C@@H](c3ccc(C#Cc4ccccc4)cc3)[C@@H]2C1	-7.3
CC(=O)N(C)C[C@H]1[C@@H](c2ccc(-c3ccc(F)cc3)cc2)[C@@H](CO)N1C(C)=O	–
CCS(=O)(=O)N1CC(=O)N2[C@H](CO)[C@@H](c3ccc(C#CCC(C)C)cc3)[C@@H]2C1	–
CC(C)CC#Cc1ccc([C@H]2[C@@H](CO)N3C(=O)CN(S(C)(=O)=O)C[C@H]23)cc1	–
CCCNC(=O)N1CC(=O)N2[C@H](CO)[C@H](c3ccc(C#Cc4ccc(F)cc4)cc3)[C@H]2C1	–
CCCC#Cc1ccc([C@@H]2[C@H](CO)N3C(=O)CN(S(=O)(=O)c4ccccc4C)C[C@@H]23)cc1	–
O=C(CN1CCOCC1)N1CCCCN2[C@@H](CO)[C@@H](c3ccc(Br)cc3)[C@@H]2C1	–
O=C(Nc1cc(F)ccc1F)N1CCCCN2[C@@H](CO)[C@@H](c3ccc(-c4ccccc4)cc3)[C@@H]2C1	–
O=C(Nc1cc(F)ccc1F)N1CC(=O)N2[C@H](C1)[C@H](c1ccc(-c3ccccc3)cc1)[C@@H]2CO	–
O=C(NC1CCCCC1)N1CC(=O)N2[C@H](CO)[C@H](c3ccc(-c4cccc(F)c4)cc3)[C@@H]2C1	–
CCCNC(=O)N1CC2(CN(Cc3cccnc3)C2)c2c(n(C)c3cc(OC)ccc23)[C@H]1CO	–
CCCNC(=O)N1CC(=O)N2[C@H](CO)[C@@H](c3ccc(C#Cc4ccc(F)cc4)cc3)[C@H]2C1	–
C[C@@H]1CCCCO[C@H](CN(C)C(=O)Nc2ccc(C(F)(F)F)cc2)[C@@H](C)CN([C@@H](C)CO)C(=O)c2cc(NS(=O)(=O)c3cn(C)cn3)ccc2O1	–
Cc1cccc(-c2ccc(C3[C@@H]4CNC[C@H]3N4)cc2)c1 (stereo not given in full)	–
COc1ccc(-c2ccc([C@@H]3[C@@H](C#N)N(C(=O)C4CC4)[C@H]3CO)cc2)cc1	–
COCC(=O)N1CC(=O)N2[C@H](CO)[C@H](c3ccc(C#CC4CCCC4)cc3)[C@@H]2C1	–
O=C(c1cnccn1)N1CC(=O)N2[C@@H](CO)[C@H](c3ccc(-c4cccc(F)c4)cc3)[C@@H]2C1	–
O=C(C1CC1)N1CC(=O)N2[C@H](CO)[C@@H](c3ccc(-c4cccnc4)cc3)[C@H]2C1	–
C[C@H](CO)N1C[C@H](C)[C@@H](CN(C)C(=O)Nc2ccc(F)cc2)Oc2c(cccc2N(C)C)C1=O	–
Cc1ccccc1S(=O)(=O)N1[C@@H]2CNC[C@H]1C2c1ccc(-c2ccc(C(=O)N(C)C)cc2)cc1 (stereo not given in full)	–
OC[C@@H]1[C@@H](c2ccc(-c3ccc(F)cc3)cc2)[C@H]2CN(Cc3ccncc3)CCCCN12	–
SMILES	IDE exosite inh
COCC(=O)N1CC[C@@H]2[C@H](CO)Nc3ccc(C#Cc4ccc(F)cc4)cc3[C@@H]21	–
N#Cc1cccc(-c2ccc([C@@H]3[C@@H](CO)N4CCCCN(C(=O)Nc5cccc(F)c5)C[C@@H]34)cc2)c1	–
C[C@@H]1CCCCO[C@H](CN(C)C(=O)c2ccncc2)[C@@H](C)CN([C@@H](C)CO)C(=O)c2cc(NC(=O)CCC(F)(F)F)ccc2O1	–
CC(C)NC(=O)N1CC(=O)N2[C@@H](CO)[C@H](c3ccc(/C=C/c4ccccc4)cc3)[C@@H]2C1	-3.4
O=C(c1cnccn1)N1CC(=O)N2[C@@H](CO)[C@H](c3ccc(C#CC4CCCCC4)cc3)[C@@H]2C1	–
COc1cccc(-c2ccc([C@@H]3[C@@H](CO)N4C(=O)CN(C(=O)C5CCOCC5)C[C@@H]34)cc2)c1	-5.8
Cn1cnc(S(=O)(=O)N2CCCCN3[C@@H](CO)[C@@H](c4ccc(-c5ccccc5F)cc4)[C@@H]3C2)c1	-5.6
